# According to PubChem BioAssay AID2507 (National Center for Advancing Translational Sciences (NCATS), 2010):
# Records with an inconclusive call do not appear. Unmarked numbers belong to inactive results. The call rests on the fitted dose curve; in most records, active means well fitted inhibition curve with a large enough effect; inconclusive means small, poorly fitted or top-dose-only effect, or effect the other way; inactive means flat fitted curve, though single readings scatter.
# Test: Secondary Assay for General miRNAs Modulators and/or Inhibitors/Activators of miR-21: miR-30 Firefly Luciferase Assay
# Settings: HeLa miR-30 FLuc reporter, luminescence, 48 h; series mostly up to 38.3 µM; activity change, negative = inhibition: at the top concentration
# Source text: MLSCN Grant: 1 R21 NS059478-01 Assay Provider: Qihong Huang, The Wistar Institute NCGC Assay Overview: MicroRNAs (miRNAs) are endogenously encoded small (~20-25 nucleotides), nonprotein-coding RNAs that are involved in post-transcriptional repression of target messenger RNAs (mRNAs) (Le and Hannon, 2004). Estimated to be involved in the regulation of 30% of all protein-coding mRNAs (Filipowicz et al., 2008), miRNAs play a significant role in many biological processes including cellular differentiation and tissue development (Ghildiyal and Zamore, 2009). […] Compounds active in the miR-21 FLuc assay were clustered using Leadscope and active chemical series were prioritized based on chemical properties, potential for medicinal chemistry optimization, and SAR. Within each chemical series, representative compounds were re-acquired to test for activity in a secondary assay based on the quality of their CRC, efficacy, and potency. The secondary assay to determine if compounds active in the miR-21 FLuc assay were potentially specific for miR-21 and were not general modulators of the miRNA pathway was another cell-based FLuc reporter gene assay, this time targeting miR-30. Compounds found active in both the miR-21 FLuc and miR-30 FLuc assays are not considered miR-21 specific compounds, and may be general miRNA modulators.
# NCGC Assay Protocol Summary: Reagents: HeLa cells stably expressing firefly luciferase (FLuc) under the control of a CMV promoter (upstream) and a miR-30 binding sequence directly downstream of the gene. These cells also stably express miR-30. Control compounds used were compound C3 (provided by collaborator), N6-phenyladenosine (MP Biomedicals, 0215379625), and DMSO. Assay Summary: 6uL of HeLa miR-30-FLuc cells in assay buffer (DMEM, Invitrogen #21063-029; 10% FBS, HyClone #SH30071.03) were dispensed at 1000cells/well (1.7 x 10^5 cells/mL) into Greiner solid-white TC-treated 1536-well plates using a Multidrop Combi (Thermo Fisher Scientific). Plates were incubated for one hour at 37 degree Celsius, 95% humidity, 5% CO2. These assay plates were then treated with 23nL of compound or DMSO using a Kalypsys pin tool, which allows for delivery of a 24-point titration of each compound to the assay plate, with a final compound concentration ranging from approximately 40uM to 5pM. Assay plates were then incubated for 48 hours. After incubation, plates were allowed to come to RT for one hour prior to delivery of 3uL of 3X luciferase detection reagent. After a 15 minute incubation to allow for cell lysis, luciferase activity was measured using a ViewLux CCD imager (PerkinElmer), with an average exposure time of 2-12 seconds. Keywords: NIH Roadmap, MLPCN, MLSMR, qHTS, miR-21, miR-30, microRNA, firefly luciferase, FLuc.
row,Compound,"activity change, negative = inhibition"
1,Cc1ccccc1OCCn1cnc2c(N)ncnc21,-28.9%
